# Reference: PubChem BioAssay AID2216 (Broad Institute, 2009)
# The whole screen tested about 300,000 compounds, of which about 3,300 (1.1%) were called active. About 6% were inconclusive and are not listed.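 Rule for the calls: active = more than half of the replicate wells show a fall in the fluorescence ratio signal beyond about 16% (limit read from the data, passing the limit was not always enough); inconclusive = exactly half of the replicate wells pass the set limit; inactive = fewer than half of replicates pass the limit.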 Only a selection was taken, and actives are over-represented in it overall.
# System: Ran GTPase (GTP-bound) - importin-beta complex
# Assay: disruptors of Ran-importin-beta complex formation – biochemical, FRET, CFP-Ran, YFP-importin-beta, homogeneous, primary screen (AID 2216);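 note: 0% = DMSO wells and 100% = Ran loaded with GDP instead of GTP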
# Details: cell-free CFP-Ran/YFP-importin-beta FRET ratio; stronger effect = higher value; concentration not given here
row,Compound,inhibition
1,COc1ccccc1N1N=C(c2cccs2)CC1c1ccccc1 (configuration not stated),-0.43% (inactive)
2,COc1ccc(CNS(=O)(=O)c2cc3c4c(c2)CCN4C(=O)CC3)cc1,-2.98% (inactive)
3,CCOc1ccc(C(=O)NC2CCN(C(=O)Nc3ccccc3OC)CC2)cc1,-1.22% (inactive)
4,Cc1ccc2nc3c(cc(C(=O)NCCc4ccccc4)c(=N)n3CC3CCCO3)c(=O)n2c1 (configuration not stated),182% (active)
5,CCOc1ccc2nc(NCCNS(=O)(=O)c3ccccc3)c(C#N)cc2c1,127% (active)
6,CC(OC(=O)c1ccc(-n2cnnn2)cc1)C(=O)NCc1ccccc1 (configuration not stated),3.57% (inactive)
7,CCOc1ccc(CCNC(=O)COC(=O)C2CCN(c3ccc(C(F)(F)F)cn3)CC2)cc1OCC,0.153% (inactive)
8,Brc1cnc2ccccc2c1N1CCCCC1,-1.98% (inactive)
9,Cc1ccc(-n2c(SCC(=O)N3CCC(C(=O)O)CC3)nc3ccccc3c2=O)cc1C,-0.912% (inactive)
10,COc1ccccc1NC(=O)Nc1nc(CC(=O)Nc2ccccc2F)cs1,1.51% (inactive)
11,COc1ccc(-n2cnc3cc(NCc4ccco4)ccc32)cc1,23% (active)
12,COC(C/C=C/C(=O)[C@@H](C)OCc1ccccc1)OC,-3.23% (inactive)
13,O=C(CCCCO)c1ccc(O)c(Cl)c1,-9.87% (inactive)
14,CCCCN(CCCC)CC(O)Cn1c2ccccc2c(=O)c2ccccc21 (configuration not stated),114% (active)
15,O=C(COC(=O)c1cnccn1)Nc1ccc(Cl)cc1C(F)(F)F,1.07% (inactive)
16,COc1ccc(CCn2c(=N)c(C(=O)NCc3ccco3)cc3c(=O)n4cccc(C)c4nc32)cc1,21.1% (active)
17,COc1cc(SC)ccc1C(=O)Nc1cc(C)ccn1,-5.84% (inactive)
18,O=[N+]([O-])c1ncc(Br)cc1Nc1ccccc1,6.49% (inactive)
19,Cc1ccc(C(=O)NNC(=O)c2ccncc2)cc1S(=O)(=O)N1CCCCC1,-4.29% (inactive)

row,Compound,inhibition
1,Cc1cc(O)cc(O)c1C(=O)Cc1cnn(-c2ccccc2)c1,0.165% (inactive)
2,COc1cccc(COC(=O)C2CCN(S(=O)(=O)c3cccs3)CC2)c1OC,8.84% (inactive)
3,CCN1C(=O)[C@@H]2[C@@H](c3ccc(-c4ccccc4)cc3)N3CCCC[C@@]3(C(=O)OC)[C@@H]2C1=O,-2.21% (inactive)
4,O=C(c1ccc(F)cc1)N1CCC(C(=O)N2CCN(S(=O)(=O)c3ccccc3Br)CC2)CC1,4.17% (inactive)
5,CC(=O)NCC(=O)N1CCC(n2nccc2NC(=O)CCCc2ccccc2)CC1,-2.9% (inactive)
6,CC(C)Oc1ccc(S(=O)(=O)N2CCOCC2)cc1NC(=O)C1CSC2(C)CCC(=O)N12 (configuration not stated),-2.87% (inactive)
7,COc1cccc(C(=O)N/N=C(\C)c2cccc(NC(=O)c3ccc(F)cc3)c2)c1OC,-1.6% (inactive)
8,CCCOc1ccc(Cl)cc1Nc1nc(NCCO)nc(N2CCCC2)n1,-4.43% (inactive)
9,CN1OC(COC(=O)c2ccc(Cl)cc2)CC1c1ccccc1 (configuration not stated),2.75% (inactive)
10,CCN(CC)c1ccc(NC(=O)c2ccc(=O)[nH]c2)cc1S(=O)(=O)Nc1ccc(OC)cc1,-0.956% (inactive)
11,O=C(COC(=O)c1ncc(Cl)c(Cl)c1Cl)NNC(=O)c1ccccc1,7.08% (inactive)
12,CCn1c(=N)c(S(=O)(=O)c2ccc(F)cc2)cc2c(=O)n3ccccc3nc21,152% (active)
13,CN(C)/C=C1\C=C(c2ccccc2)OC1=O,-3.27% (inactive)
14,Cc1ccc(-n2c(O)c(C=Nc3ccc(S(=O)(=O)Nc4ncccn4)cc3)c3ccccc3c2=O)cc1C,-1.55% (inactive)
15,Cc1cc(-c2nnc(SCC(=O)Nc3ccc(S(N)(=O)=O)cc3)n2N)n[nH]1,0.809% (inactive)
16,Cc1cc(S(=O)(=O)c2cc3ccc(O)c(C)c3oc2=O)ccc1F,132% (active)
17,CCCc1nnc(NC(=O)c2cccs2)s1,-123% (inactive)
18,CCN1CC=C2C(C#N)=C(N)C(C#N)(C#N)[C@H](c3ccoc3)[C@H]2C1,47.8% (active)
19,COc1ccc(S(=O)(=O)N2CCCCC2)cc1NC(=O)c1cc([N+](=O)[O-])ccc1N1CCOCC1,8.1% (inactive)

row,Compound,inhibition
1,COc1ccc(NC(=O)CN(C)C(=O)c2n[nH]c3ccccc23)cc1,-0.623% (inactive)
2,CCc1noc(C)c1C(=O)NNC(=O)c1ccc(F)cc1,3.18% (inactive)
3,CCCCCN(C(=O)CCC(=O)OCC(=O)NC1CCC(C)CC1)c1c(N)n(CCCC)c(=O)[nH]c1=O (configuration not stated),10.6% (inactive)
4,CCC1(c2ccccc2)NC(=O)N(CC(=O)c2ccc3c(c2)OCO3)C1=O (configuration not stated),1.92% (inactive)
5,CCCCn1c(N)c(N(CC(C)C)C(=O)CN(C)S(=O)(=O)c2ccc(F)cc2)c(=O)[nH]c1=O,6.85% (inactive)
6,CCCn1nc(NS(=O)(=O)c2ccccc2)c2cc3cc(C)ccc3nc21,-1.51% (inactive)
7,Cc1cc(NC(C)C)n2c(nc3ccccc32)c1C#N,-3.25% (inactive)
8,COc1ccc(CCNC(=O)C(=O)NCC2CCCN2S(=O)(=O)c2cccs2)cc1OC (configuration not stated),-2.95% (inactive)
9,COc1cc(C(=O)N(C)Cc2cccc(OC)c2OC)ccc1OCC(=O)Nc1cccc(C(F)(F)F)c1,-1% (inactive)
10,O=C1CC2(CCCC2)Oc2ccc(Cl)cc21,-0.936% (inactive)
11,CCOc1ccccc1C1C(C(=O)OC)=CN(C)C=C1C(=O)OC,118% (active)
12,CCOC(=O)c1c(NC(=O)NC(C)(C)C)sc2c1CCN(C)C2,12% (inactive)
13,Cc1cccc2cc(C#N)c(N3CCCC3)nc12,39.6% (active)
14,CCOC(=O)c1cc2ccccc2n1CC(=O)c1ccccc1,-1.27% (inactive)
15,CCC1Nc2ncnc(N3CCN(c4ccccc4)CC3)c2N(Cc2ccc(Cl)cc2)C1=O (configuration not stated),3.14% (inactive)
16,Cc1cc(O)c(Sc2ccccc2)c(=O)o1,-1.75% (inactive)
17,COc1ccc(CNc2nnnn2C)cc1,0.267% (inactive)
18,Oc1ccc(CN2CCN(c3ncccn3)CC2)cc1,-6.09% (inactive)
19,Cc1cccn2c(=O)c(/C=C(\C#N)C(N)=O)c(N3CCCCCC3)nc12,-1.31% (inactive)
